Screening results deposited in PubChem by Johns Hopkins Ion Channel Center.
TMEM16A inh: blocks the mouse calcium-activated chloride channel TMEM16A | Q8BHY3 | HEK293 TMEM16A/YFP iodide influx fluorescence, ionomycin | normalized B-score (activity score, 25-100; higher = stronger inhibition) at 10 µM | 310,000 compounds, 1.2% hits | AID 588511;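 active = ratio plate-corrected score three or more library SD toward inhibition, starting fluorescence score within five deviations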;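 also: score derived from kinetic fluorescence span divided by baseline fluorescence per well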
CHT PAM: allosterically activates the human high affinity choline transporter; B-score at 10 µM; Q9GZV3; CHT-expressing cells, membrane potential dye, choline EC20; stronger effect = higher value; LV-AA mutant CHT in HEK293 cells; 310,000 compounds, 0.49% hits; AID 488977;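 active = initial fluorescence not abnormally high and integrated response B-score, plate-corrected, over 3 SD above library mean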
CHT inh: human CHT choline transport inhibition; 310,000 compounds, 0.86% hits; B-score at 10 µM; Q9GZV3; CHT-expressing cells, membrane potential dye, choline response; stronger effect = lower value; AID 488975;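 active = B-score over 3 SD under the library average, and starting fluorescence ratio not unusually high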;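 also: choline stimulus applied at its EC90 after an EC20 pre-addition; B-score computed on integrated fluorescence ratio after choline addition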
ANO1 activ: mouse TMEM16A channel activation, primary screen; B-score at 10 µM; HEK293 TMEM16A/YFP-H148Q/I152L, iodide quench fluorescence; stronger effect = lower value; Q8BHY3; 340,000 compounds, 0.3% hits;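 active = fluorescence-ratio B-score plate-corrected deviation score at least 3 library SD below zero, with starting fluorescence score within 5 deviations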;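 also: channel opened by trigger with iodide after compound preincubation; score built on the fluorescence ratio of max minus min over baseline; more negative score means more quench and so TMEM16A activation or potentiation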
CHT block conf: confirmation of human choline transporter CHT inhibitors. 2,400 compounds, 70% hits. shares compounds with CHT inh. CHT-expressing cells, choline membrane potential dye; LV-to-AA substituted CHT, HEK293 cells. CHT activity remaining % of control (stronger effect = lower value), % at 10 µM;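 active = choline transporter activity left, mean of duplicates at 10 µM, below buffer-only control mean minus 3 SD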;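 also: depolarization triggered by choline at its EC90 following an EC20 pre-addition; 0% = hemicholinium-3 full block and 100% = buffer-only control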
HEK293 CHT ctr: counter-screen for CHT inhibitors: effect in parental HEK293 cells; shares compounds with CHT inh; membrane potential dye, choline response; active = decrease or increase beyond buffer ±3SD; membrane potential ratio readout (active if shifted either direction beyond buffer ±3SD; no single direction) at 10 µM; 2,400 compounds, 4% hits; AID 493222;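 also: parental cells lack the transporter so any hit is non-specific; ratio is peak minus trough fluorescence over baseline after EC90 choline challenge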
* = called active by the depositor; i = inactive; x = no result shown. Sampled rows, rich in hits. Any-hit rate of the full collection: about 2.4%.

SMILES	TMEM16A inh	CHT PAM	CHT inh	ANO1 activ	CHT block conf	HEK293 CHT ctr
CCOC(=O)c1ccccc1N/C=C/C(=O)c1cccs1	i	i	-8.51*	i	41.5%*	i
C=Cn1cc[n+](CC(=O)c2ccc(C)cc2)c1	i	i	i	i	x	x
CCCCNC(=O)c1onc(CSc2ccc(C(C)C)cc2)c1C(=O)O	25*	i	-8.22*	i	69.2%*	i
CCCCCCn1c(N(CC)CC)nc2c1c(=O)[nH]c(=O)n2C	i	i	-6.37*	i	i	i
CCOC(=O)N1CCN(C(=O)c2ccc3nc(N4CCC(C)CC4)sc3c2)CC1	i	i	-7.2*	i	69.3%*	i
c1ccc(Cn2ccnc2SCc2nnc(-c3ccccc3)o2)cc1	i	i	-6.14*	i	63.5%*	i
Brc1ccc(C2=Nc3ccccc3C(c3ccncc3)=NN2)cc1	i	i	-10.8*	i	i	i
CCN(CC)CCCN(C(=O)c1ccc(OC)cc1)c1nc(-c2ccc(OC)cc2)cs1	i	i	-5.36*	i	43.8%*	i
Cc1ccc(NC(=O)CC2SCCNC2=O)cc1[N+](=O)[O-] (stereo not given)	i	i	i	i	x	x
Cc1ccc(C(=O)O)cc1NC(=S)NC(=O)Cc1ccccc1	i	i	i	i	x	x
Cc1ccc(-c2nn(C)c(=O)c3ccccc23)cc1CNS(C)(=O)=O	i	i	i	i	x	x
CS(=O)(=O)N(CC(=O)NC1CCCCC1)c1cccc(F)c1	i	i	i	i	x	x
CCOc1ccc2oc(C(=O)N3CC(C)OC(C)C3)c(C)c2c1 (stereo not given)	i	i	i	i	x	x
Cc1sc2nc(CN3CCCC3)nc(N3CCN(S(=O)(=O)c4ccccc4)CC3)c2c1C	x	x	x	i	x	x
Cc1ccc(C(=O)CCC(=O)NC2CCCC(C)C2C)cc1 (stereo not given)	i	i	-5.22*	i	58.3%*	i
Cc1cc(C)c[n+](CC(=O)c2c(C)cc(C)c([N+](=O)[O-])c2C)c1	i	i	-7.85*	i	44.6%*	i
Cc1ccc2nc(N3CCN(c4ccccc4)CC3)c(C=O)c(=O)n2c1	i	i	i	i	x	x
N#CC1C(=N)Cc2ccccc2-c2ccccc21 (stereo not given)	x	x	x	i	x	x
COc1ccc(C2CC(c3ccc(OC)cc3)n3nc(NS(C)(=O)=O)nc3N2)cc1 (stereo not given)	i	i	i	i	x	x
COc1ccccc1/C=C\C(=O)NCC(=O)N/N=C(\C)Cc1ccccc1	i	i	i	i	x	x
CC(C)(C)OC(=O)NCCCCCc1nnc(SCC(=O)Nc2cccc(Cl)c2)o1	100*	i	-5.63*	i	i	i
Cc1ccc(C(=O)NCC(=O)OCc2csc(-c3ccccc3)n2)cc1	i	i	i	i	x	x
CCN(Cc1cc2cc(C)ccc2[nH]c1=O)C(=O)c1cccc([N+](=O)[O-])c1	i	i	i	i	x	x
COc1ccc(/C=C\C(=O)NCC(=O)N/N=C/c2ccc(O)cc2O)cc1	i	i	-5.47*	i	i	i
Cc1[nH]n(-c2ccccc2)c(=O)c1C(c1cccc([N+](=O)[O-])c1O)c1c(C)[nH]n(-c2ccccc2)c1=O	i	i	-7.23*	i	-6.2%*	i
SMILES	TMEM16A inh	CHT PAM	CHT inh	ANO1 activ	CHT block conf	HEK293 CHT ctr
C=CC[C@H](CC(=O)N[C@H](CO)Cc1ccccc1)C(=O)N[C@H](COC(=O)[C@H](CC=C)CC(=O)OC(C)(C)C)Cc1c[nH]c2ccccc12	x	x	x	i	x	x
CC1CCN(CCc2nc3cc(NS(=O)(=O)c4ccccc4)ccc3n2C)CC1	i	i	-9.33*	i	37.1%*	i
Nc1nc(Cl)nc2c1ncn2[C@@H]1O[C@H](CO)[C@@H](O)[C@H]1O	i	i	-5.81*	i	39.2%*	i
O=C(CSc1nnc(-c2ccccn2)o1)Nc1ccccc1Cl	i	i	i	i	x	x
Fc1ccccc1-c1csc(=Nc2cccnc2)n1CCCn1ccnc1	i	i	-6.84*	i	47.6%*	i
Cc1csc(=N)n1CC(=O)N1CCc2ccccc21	i	i	-9.58*	i	21.3%*	i
COc1cccc(/C=C2\SC(=S)N(NS(=O)(=O)c3ccccc3)C2=O)c1OC	i	i	-5.66*	i	43.9%*	i
COc1cccc(-c2cc(-c3cccnc3)nc(N)c2C#N)c1	i	i	-7.27*	i	i	i
CN(C)c1ccc(C(=O)Nc2nc3c(s2)CCCC3)cc1	i	i	i	i	x	x
COc1ccc2occ(C(=O)c3ccccc3)c2c1	i	i	i	i	x	x
CCCCCc1c2c(cc(O)c1C(=O)O)OC(=O)c1c(cc(OC)cc1C(=O)CCCC)O2	100*	i	-5.33*	i	35.3%*	i
S=C(NCc1ccccn1)Nc1ccc(Br)cc1Cl	i	i	-6.35*	i	37.8%*	i
COc1cccc(/C=N/Nc2cc(Cl)nc(C)n2)c1O	i	i	-6.39*	i	i	i
Cc1cccc(OCc2nnc(N)s2)c1	i	i	i	i	x	x
Cc1[nH]c2ccccc2c1SCC(=O)O	i	i	i	i	x	x
COc1ccc(-n2c(=S)[nH]c3cc(C(=O)NCCCN4CCOCC4)ccc3c2=O)cc1	i	i	-5.24*	i	47.2%*	i
COc1ccc(-n2cnc3cc(C(=O)NCC4CCCO4)ccc32)cc1 (stereo not given)	i	i	i	i	x	x
CCN1CCN(S(=O)(=O)c2cc(OCC(=O)NC3CCCCC3)c(C)cc2Cl)CC1	i	i	i	i	x	x
CCOc1cccc2sc(N(CCN(C)C)C(=O)c3ccc4c(c3)OCCO4)nc12	i	i	-8.44*	i	18.6%*	i
CC(NC(=O)c1ccc(OC2CCN(Cc3ccccn3)CC2)cc1)c1ccccc1 (stereo not given)	i	i	-10.1*	i	-1.0%*	i
COc1ccc(N(Cc2ccccc2)C(=O)CSc2nnc(Cn3nnc4ccccc43)o2)cc1	i	i	i	i	x	x
COc1ccc(NS(=O)(=O)c2cccc(C(=O)NCC(c3ccco3)N3CCCCC3)c2)cc1 (stereo not given)	i	i	-10.7*	i	0.3%*	i
Cn1c(=O)[nH]c(=O)c2c1nc(N1CCCC1)n2CCCSc1nnnn1-c1ccccc1	i	i	i	i	x	x
